# PubChem BioAssay (NCATS)
# Results filed as inconclusive are left out. A number with no mark means an inactive call. Calls of active or inactive are those of the source. Calls follow the shape of the dose curve; as a rule, active = well fitted cell-killing curve with a large enough effect; inconclusive = small, poorly fitted or top-dose-only effect, or effect the other way; inactive = no such curve, though single readings can be large or run the other way.
# Columns and labels:
# [1] = Quantitative High-Throughput drug screen in 47 multiple myeloma cell lines against the NCATS MIPE library collection: KMS28PE_JCRB cell viability assay (AID 1918983); also: nearly all actives have a fitted effect of over 35% in size
# Summary of the method: (§1)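 Cells were exposed to library compounds for 48 hours, after which ATP was measured by CellTiter-Glo. Signal was taken as median relative luminescence units.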
# [2] = Quantitative High-Throughput drug screen in 47 multiple myeloma cell lines against the NCATS MIPE library collection: OCIMY7_PLB cell viability assay (AID 1918987); details: OCI-MY7 myeloma viability, CellTiter-Glo ATP, 48 h; viability (% of DMSO): at 45.8 µM (top of the series); also: nearly all actives have a fitted effect of over 65% in size
# Summary of the method: as §1
# [3] = Quantitative High-Throughput drug screen in 47 multiple myeloma cell lines against the NCATS MIPE library collection: SKMM1_PLB cell viability assay (AID 1919863); details: SKMM1 myeloma viability, CellTiter-Glo ATP, 48 h; viability: active compounds read low; also: nearly all actives have a fitted effect of over 35% in size
# Summary of the method: as §1
# [4] = Quantitative High-Throughput drug screen in 47 multiple myeloma cell lines against the NCATS MIPE library collection: XG6_PLB cell viability assay (AID 1919865); also: nearly all actives have a fitted effect of over 40% in size
# Summary of the method: as §1
# [5] = Quantitative High-Throughput drug screen in 47 multiple myeloma cell lines against the NCATS MIPE library collection: XG1_PLB cell viability assay (AID 1919866); also: nearly all actives have a fitted effect of over 35% in size
# Summary of the method: as §1
# [6] = Quantitative High-Throughput drug screen in 47 multiple myeloma cell lines against the NCATS MIPE library collection: OPM1_PLB cell viability assay (AID 1918989); also: nearly all actives have a fitted effect of over 40% in size
# Summary of the method: as §1
# [7] = Quantitative High-Throughput drug screen in 47 multiple myeloma cell lines against the NCATS MIPE library collection: OCIMY5_PLB cell viability assay (AID 1918988); also: nearly all actives have a fitted effect of over 65% in size
# Summary of the method: as §1
# [8] = Quantitative High-Throughput drug screen in 47 multiple myeloma cell lines against the NCATS MIPE library collection: U266_ATCC cell viability assay (AID 1919864); also: nearly all actives have a fitted effect of over 35% in size
# Summary of the method: as §1
# [9] = Quantitative High-Throughput drug screen in 47 multiple myeloma cell lines against the NCATS MIPE library collection: L363_DSMZ cell viability assay (AID 1918984); also: nearly all actives have a fitted effect of over 40% in size
# Summary of the method: as §1
# [10] = Quantitative High-Throughput drug screen in 47 multiple myeloma cell lines against the NCATS MIPE library collection: KMS34_JCRB cell viability assay (AID 1918985); also: nearly all actives have a fitted effect of over 40% in size
# Summary of the method: as §1
# Potency is read from the fitted curve at half-maximal effect.
smiles,measurement,setting,value
COc1ccc(-n2c(C)c([N+](=O)[O-])c3ccc(O)cc32)cc1,Potency,[1],inactive
same,Potency,[2],14.8 µM (active)
same,Potency,[3],4.18 µM (active)
same,Potency,[4],inactive
CO[C@H]1C[C@@H]2CC[C@@H](C)[C@@](O)(O2)C(=O)C(=O)N2CCCC[C@@H]2C(=O)O[C@H]([C@H](C)C[C@@H]2CC[C@H](OP(C)(C)=O)[C@H](OC)C2)CC(=O)[C@H](C)C=C(C)[C@@H](O)[C@@H](OC)C(=O)[C@H](C)C[C@H](C)C=CC=CC=C1C,Potency,[1],inactive
same,viability,[3],83.3%
same,Potency,[5],inactive
CC(C)[C@H](CO)Nc1nc(Nc2ccc(C(=O)O)c(Cl)c2)c2ncn(C(C)C)c2n1,Potency,[1],37.2 µM (active)
same,Potency,[2],16.6 µM (active)
same,Potency,[6],10.5 µM (active)
O=C(Nc1ccccc1-c1cn2c(CN3CCNCC3)csc2n1)c1cnc2ccccc2n1,Potency,[1],23.5 µM (active)
same,Potency,[2],9.35 µM (active)
same,Potency,[7],8.33 µM (active)
same,Potency,[6],8.33 µM (active)
same,Potency,[3],4.69 µM (active)
same,Potency,[8],11.8 µM (active)
same,Potency,[4],9.35 µM (active)
same,Potency,[5],7.43 µM (active)
NC[C@@H]1O[C@@H](O[C@H]2[C@@H](O)[C@H](O[C@@H]3[C@@H](O)[C@@H](N)C[C@H](N)[C@H]3O[C@H]3O[C@H](CN)[C@@H](O)[C@@H](O)[C@H]3N)O[C@H]2CO)[C@H](N)[C@@H](O)[C@@H]1O,Potency,[9],inactive
same,Potency,[10],inactive
same,Potency,[7],inactive
same,Potency,[6],inactive
same,Potency,[8],inactive
same,Potency,[4],inactive
same,Potency,[5],inactive
CC(C)n1nc(-c2ccc3oc(N)nc3c2)c2c(N)ncnc21,Potency,[1],0.0023 µM (active)
same,Potency,[2],2.64 µM (active)
same,Potency,[7],4.69 µM (active)
same,Potency,[3],0.0074 µM (active)
CCOC(=O)C1=C(N)Oc2ccc(Br)cc2C1C(C#N)C(=O)OCC (centres undefined),Potency,[1],26.4 µM (active)
same,Potency,[2],7.43 µM (active)
same,Potency,[7],9.35 µM (active)
same,Potency,[6],23.5 µM (active)
same,Potency,[3],20.9 µM (active)
same,Potency,[4],18.7 µM (active)
CNC(=O)c1ccc2cc(C3(O)CCn4cncc43)ccc2c1 (centres undefined),Potency,[1],inactive
same,Potency,[6],inactive
same,Potency,[5],inactive
COc1ccc2cc(-c3nc(-c4ccc(S(C)=O)cc4)[nH]c3-c3ccncc3)ccc2c1 (centres undefined),Potency,[1],inactive
same,Potency,[7],14.8 µM (active)
same,Potency,[6],20.9 µM (active)
same,viability,[3],106%
COc1cc2c(cc1OC)CN(CCc1ccc(NC(=O)c3cc(OC)c(OC)cc3NC(=O)c3cnc4ccccc4c3)cc1)CC2,Potency,[9],inactive
same,Potency,[10],inactive
same,Potency,[2],6.62 µM (active)
same,Potency,[6],14.8 µM (active)
same,viability,[3],118%
same,Potency,[8],5.26 µM (active)
same,Potency,[4],18.7 µM (active)
same,Potency,[5],20.9 µM (active)
Cc1nc(N)sc1-c1ccnc(Nc2ccc(N3CCOCC3)cc2)n1,Potency,[9],2.96 µM (active)
same,Potency,[10],1.05 µM (active)
same,Potency,[7],5.26 µM (active)
same,Potency,[6],4.18 µM (active)
same,Potency,[8],23.5 µM (active)
same,Potency,[4],4.69 µM (active)
Cc1c(NC(=O)c2ccc(C(C)(C)C)cc2)cccc1-c1cn(C)c(=O)c(Nc2ccc(C(=O)N3CCOCC3)cc2)n1,Potency,[1],23.5 µM (active)
same,Potency,[2],8.33 µM (active)
same,Potency,[7],16.6 µM (active)
same,Potency,[6],18.7 µM (active)
same,Potency,[4],20.9 µM (active)
same,Potency,[5],9.35 µM (active)
O=C(CCCCCCC(=O)Nc1ccccc1)NO,Potency,[9],1.87 µM (active)
same,Potency,[10],1.87 µM (active)
same,Potency,[7],2.64 µM (active)
same,Potency,[6],1.32 µM (active)
same,Potency,[3],3.72 µM (active)
same,Potency,[8],5.9 µM (active)
same,Potency,[5],2.96 µM (active)
CNC(=O)c1ccccc1Sc1ccc2c(C=Cc3ccccn3)n[nH]c2c1,Potency,[1],5.26 µM (active)
same,Potency,[7],0.935 µM (active)
same,Potency,[6],18.7 µM (active)
same,Potency,[3],13.2 µM (active)
O=c1[nH]cnc2c1ncn2[C@H]1CC[C@@H](CO)O1,Potency,[9],inactive
same,Potency,[7],inactive
same,viability,[3],151%
same,Potency,[8],inactive
same,Potency,[4],inactive
CO[C@H]1C=CO[C@@]2(C)Oc3c(C)c(O)c4c(O)c(c5c(c4c3C2=O)NC2(CCN(CC(C)C)CC2)N=5)=NC(=O)C(C)=CC=C[C@H](C)[C@H](O)[C@@H](C)[C@@H](O)[C@@H](C)[C@H](OC(C)=O)[C@H]1C,Potency,[9],inactive
same,Potency,[2],4.18 µM (active)
same,Potency,[7],23.5 µM (active)
same,Potency,[6],inactive
same,viability,[3],99.2%
same,Potency,[8],inactive
same,Potency,[5],20.9 µM (active)
O=C(O)[C@H]1O[C@H](Oc2cc3oc(-c4ccccc4)cc(=O)c3c(O)c2O)[C@H](O)[C@@H](O)[C@H]1O,Potency,[9],inactive
same,Potency,[7],23.5 µM (active)
same,Potency,[6],18.7 µM (active)
same,Potency,[3],20.9 µM (active)
same,Potency,[4],inactive
O=C1NC(=O)C(=Cc2ccc(-c3ccc(F)cc3)o2)S1,Potency,[9],3.72 µM (active)
same,Potency,[2],20.9 µM (active)
same,Potency,[4],18.7 µM (active)
Cc1cnc(C(=O)O)c[n+]1[O-],Potency,[9],inactive
same,Potency,[10],4.18 µM (active)
same,Potency,[6],inactive
same,Potency,[8],inactive
same,Potency,[4],inactive
same,Potency,[5],inactive
C[C@]12CC[C@@H]3c4ccc(O)cc4C[C@@H](CCCCCCCCCS(=O)CCCC(F)(F)C(F)(F)F)[C@H]3[C@H]1CC[C@H]2O (some centres undefined),Potency,[9],inactive
same,Potency,[2],5.9 µM (active)
same,Potency,[7],10.5 µM (active)
same,Potency,[4],6.62 µM (active)
same,Potency,[5],inactive
